Data on 3 molecules can be found in PubChem BioAssay (NCATS).

Results filed as inconclusive are left out. Unmarked numbers belong to inactive results. The source made the active and inactive calls. Calls follow the shape of the dose curve; as a rule, active = well fitted cell-killing curve with a large enough effect; inconclusive = small, poorly fitted or top-dose-only effect; inactive = flat fitted curve, though single readings scatter.
% is scaled to controls: 0 for no effect and ±100 for the full control effect; potency is read from the fitted curve at half-maximal effect.

The experiment can be described thus: Vero cells viability qHTS for Zika virus inhibitors (AID 1347167). The settings on record: cytotoxicity counter-screen (Zika); series mostly up to 45.9 µM; activity change, negative = cytotoxicity: at the top concentration. The method, boiled down:
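Luminescent ATP readout (CellTiter Glo) after 30 min at 37 degrees C gives viability; cells in DMEM + 4% FBS were treated 24 to 48 hours with compound, following overnight attachment.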
`C[C@]12CC[C@@H]3c4ccc(OC(=O)N(CCCl)CCCl)cc4CC[C@H]3[C@@H]1CC[C@@H]2O`: the “activity change, negative = cytotoxicity” value was -0.465%.

`O=C(Nc1ccc(Br)cc1)c1cc(Br)cc(Br)c1O`: the Potency is 23.4 µM (active).

Turning to `O=c1c(C2CC(c3ccc(-c4ccc(Br)cc4)cc3)Cc3ccccc32)c(O)sc2ccccc12` (stereo not drawn), the “activity change, negative = cytotoxicity” value was -11.1%.
